In the library only some 3.1% were active in any assay of this set; here they are far more common.
Neddylation inh: inhibitors of human cullin neddylation; TR-FRET cullin neddylation, biochemical; calls only at 25 µM; 360,000 compounds, 0.58% hits; AID 651699; in the data active = inhibition above about 36%
Rin1-Abl PPI inh: inhibitors of human Rin1-Abl protein interaction | P00519+Q13671 | TR-FRET Rin1/Abl binding, biochemical | inhibition, % at 7.35 µM | 360,000 compounds, 0.4% hits | AID 588664; in the data active = inhibition above about 5%, passing the limit was not always enough
LEDGF integ inh: blocks HIV-1 LEDGF/p75-dependent DNA integration; TR-FRET IN-LEDGF/p75 DNA integration, Eu/Cy5; inhibition, % at 3.7 µM; 370,000 compounds, 0.64% hits; AID 743269;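 active = inhibition above the screen-wide mean plus 3 SD, cut at about 13% in these data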;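 note: signal is the Cy5 over europium emission ratio at 671 and 618 nm; 0% = plate median of compound wells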
UHRF1 binding: UHRF1 methyl-DNA binding inhibition | UHRF1 binding to methylated oligo, TR-FRET | inhibition, % at 4.4 µM | 370,000 compounds, 0.75% hits | AID 687016; in the data active = inhibition above about 21%;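 note: UHRF1 SRA domain binding a hemimethylated CpG hairpin DNA probe; 0% = median of test compound wells and 100% = reference inhibitor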
KLK7 zymogen act: activates the human kallikrein-7 zymogen | P49862 | purified proKLK7, EDANS-DABCYL substrate fluorescence; 100% is mature enzyme control, 0% vehicle | activation, % at 7 µM | 370,000 compounds, 0.9% hits | AID 652039;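 active = activation above the mean of all tested compounds plus 3 SD, computed per campaign excluding outliers beyond control limits, cut at about 13% in these data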
Target sequence (P49862 whole entry, looked up): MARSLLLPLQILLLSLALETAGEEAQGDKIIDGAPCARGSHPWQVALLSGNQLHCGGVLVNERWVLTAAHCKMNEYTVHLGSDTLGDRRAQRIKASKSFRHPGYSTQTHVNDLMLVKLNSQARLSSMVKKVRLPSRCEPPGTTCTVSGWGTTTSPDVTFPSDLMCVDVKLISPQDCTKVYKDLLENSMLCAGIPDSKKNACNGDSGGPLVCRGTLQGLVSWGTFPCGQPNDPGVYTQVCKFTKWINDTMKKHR
MBD2 inh: MBD2-methylated oligo binding inhibition | AID 686964 | inhibition, % at 4.4 µM | TR-FRET, MBD2 binding to methylated oligonucleotide | 370,000 compounds, 0.31% hits; in the data active = inhibition above about 13%
Target sequence (Q9UBB5 whole entry, looked up): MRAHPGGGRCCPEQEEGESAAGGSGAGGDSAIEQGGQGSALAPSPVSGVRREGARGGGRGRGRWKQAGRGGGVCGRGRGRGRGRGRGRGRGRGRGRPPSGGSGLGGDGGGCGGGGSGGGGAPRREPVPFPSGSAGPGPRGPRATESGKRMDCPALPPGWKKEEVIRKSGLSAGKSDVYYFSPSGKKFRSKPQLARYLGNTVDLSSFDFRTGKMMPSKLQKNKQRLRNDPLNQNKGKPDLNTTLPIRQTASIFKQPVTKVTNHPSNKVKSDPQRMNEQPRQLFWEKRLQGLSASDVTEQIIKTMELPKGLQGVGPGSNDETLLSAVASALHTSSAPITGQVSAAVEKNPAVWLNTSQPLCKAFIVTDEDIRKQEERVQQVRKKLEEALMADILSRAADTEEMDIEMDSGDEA
proKLK7 act conf: confirmation of human kallikrein-7 zymogen activators. shares compounds with KLK7 zymogen act. purified proKLK7, EDANS-DABCYL substrate fluorescence; scaled: vehicle 0, mature enzyme 100. activation, % at 7 µM. 3,200 compounds, 68% hits. AID 686949;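 active = activation, as change over the incubation, above the mean of all tested compounds plus 3 SD, cut at about 13% in these data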
EDANS-DABCYL int: optically interferes with EDANS-DABCYL signal, flagging KLK7 hits; shares compounds with KLK7 zymogen act; EDANS-DABCYL substrate fluorescence interference, no enzyme, 4 h; solvent 0%, active enzyme control 100%; activation, % at 7 µM; 3,200 compounds, 80% hits; AID 686952;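 active = activation above the all-compound mean plus 3 SD, ignoring values outside control-based bounds, cut at about 4.8% in these data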;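 note: value is the 4 h activation minus the activation read at time zero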
K7 EDANS ctr: EDANS fluorescence interference in dose response, no enzyme. shares compounds with KLK7 zymogen act. EDANS-DABCYL peptide fluorescence interference. AID 720493. EC50, µM. 250 compounds, 20% hits;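 active = compounds that raise the fluorescence signal in this interference counterscreen, with EC50 at or below 10 µM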;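 note: intact quenched peptide substrate alone read at 355 nm excitation and 520 nm emission; signal is fluorescence gain from T0 to T4 after four hours at room temperature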
Starred values were filed as active, the others as inactive; i = inactive; x = not tested or not shown; + = active, no number.

SMILES | Neddylation inh | Rin1-Abl PPI inh | LEDGF integ inh | UHRF1 binding | KLK7 zymogen act | MBD2 inh | proKLK7 act conf | EDANS-DABCYL int | others
CC1(C)CC(=O)C2=C(C1)N(CCN1CCOCC1)C1=C(C(=O)CC(C)(C)C1)C2c1ccc(Cl)cc1 | x | -2.6 | -9.0 | 3.8 | -4.8 | 2.7 | x | x
O=c1c2ccccc2nc2ccccn12 | x | -4.8 | 0.9 | -4.0 | 49.8* | -6.3 | 42.5* | 41.2*
CCNS(=O)(=O)c1ccc2c3c(cccc13)C(=O)N2 | x | -3.7 | -4.2 | -6.3 | 85.9* | -7.6 | 67.8* | 81.8*
COCCCNC(=O)/C(C#N)=C/c1c(N2CCN(C)CC2)nc2ccccn2c1=O | x | -0.7 | -0.8 | -2.0 | 16.8* | -4.0 | 10.0 | 12.1*
COc1ccc(NC(=O)COc2ccc(/C=C/c3cccc[n+]3C)cc2OC)cc1 | i | -2.8 | -1.2 | -3.7 | 3.8 | -0.5 | x | x
COc1cc(S(=O)(=O)N2CCOCC2)ccc1N | i | 4.8 | -6.8 | -1.9 | -0.1 | 0.1 | x | x
Cc1[nH]n(-c2ccccc2)c(=O)c1C=Nc1cnc2ccccc2c1 | i | -0.3 | -0.2 | -12.6 | 46.2* | -5.1 | 21.4* | 21.5*
COc1ccc(OC)c(NC(=O)C2(C)CCN2C(=O)CCC2CCCC2)c1 (configuration not stated) | i | 1.3 | -0.3 | 0.9 | 0.1 | -2.2 | x | x
CS(=O)(=O)Oc1ccc2c(c1)O/C(=C\c1cccnc1)C2=O | i | -4.8 | 5.1 | -3.9 | 16.1* | -3.9 | 15.3* | 15.3*
Cc1ccc(-c2cc(C(=O)N3CCN(c4ccc(F)cc4)CC3)c3ccccc3n2)o1 | x | 0.6 | -1.6 | 0.4 | -21.5 | -1.9 | x | x
CC1=C(C#N)C(c2cccnc2)C2=C(CC(C)(C)CC2=O)N1 (configuration not stated) | x | 0.0 | -3.9 | 3.5 | 37.5* | 6.4 | 66.5* | 52.0* | K7 EDANS ctr=>69.5
CN1CCN(Cc2c(O)ccc3cc(-c4ccccn4)c(=O)oc23)CC1 | i | 1.4 | 3.4 | -4.2 | 67.1* | -5.5 | 77.0* | 69.0*
COCCCn1c(=NC(=O)c2ccncc2)c(C#N)cc2c(=O)n3cccc(C)c3nc21 | i | -0.5 | 1.7 | -4.9 | 14.7* | -7.0 | 30.3* | 46.7*
O=C(NN1CCOCC1)c1c(-c2ccccc2)sc2ccccc12 | i | 3.4 | 1.1 | -2.9 | 0.3 | -4.0 | x | x
COc1ccc(C(C)(NC(C)=O)c2nc(-c3cccnc3)cs2)cc1 (configuration not stated) | i | 3.1 | 0.1 | -0.8 | -0.4 | -1.5 | x | x
CCOC(=O)N1CCN(C(=O)Nc2ccc3nc(C)sc3c2)CC1 | i | 1.7 | 2.3 | 0.8 | -2.1 | 2.5 | x | x
COc1ccc(OC)c(-c2cc(C(=O)N/N=C/c3cc(OC)c(OC)cc3OC)c3ccccc3n2)c1 | x | -2.4 | -1.4 | -0.4 | 0.0 | 0.0 | x | x
O=C(NC1CCC(O)CC1)c1cc(-c2ccco2)nc2ccccc12 (configuration not stated) | x | 3.5 | 2.5 | 10.9 | 27.9* | 6.2 | 12.9* | 10.9* | K7 EDANS ctr=>69.5
O=c1[nH]c(=S)[nH]c2nc(-c3ccccc3)cnc12 | i | -2.2 | -0.2 | 6.0 | -1.0 | -1.1 | x | x
CCOC(=O)N1CCN(C(=O)Nc2ccc3nc(-c4ccccn4)c(-c4ccccn4)nc3c2)CC1 | x | 1.2 | 1.2 | -5.8 | 32.4* | -7.7 | 31.8* | 32.6*
CS(=O)(=O)NN1C(=O)c2ccccc2NC1c1cccs1 (configuration not stated) | x | 0.8 | 0.3 | 1.0 | 63.2* | -0.4 | -0.4 | 10.9*
O=C(Nc1ccc2nccnc2c1)Nc1ccccc1Cl | i | 1.8 | 2.1 | -2.6 | 19.9* | -4.3 | 46.1* | 43.8*
O=C(O)c1cc2ccc(O)cc2oc1=O | x | -4.6 | 0.2 | -0.2 | 104.4* | -1.5 | 65.2* | 73.4*
COc1cccc2sc3cc(NCc4ccc(C)o4)ccc3c(=O)c12 | i | -8.3 | -0.6 | -14.6 | 42.9* | -1.1 | 38.4* | 38.9*
COc1ccc(C2C3=C(CCCC3=O)N(CC(=O)O)C3=C2C(=O)CCC3)cc1Br | x | -0.8 | -2.4 | -0.4 | 30.1* | -2.6 | 27.8* | 43.3*
SMILES | Neddylation inh | Rin1-Abl PPI inh | LEDGF integ inh | UHRF1 binding | KLK7 zymogen act | MBD2 inh | proKLK7 act conf | EDANS-DABCYL int | others
COc1ccc(CN2C(NC(=O)OCc3ccccc3)=NC3=CC(C)(C)n4c(=O)n(-c5ccccc5)c(=O)n4C32)c(OC)c1 (configuration not stated) | x | x | -1.7 | -1.9 | -1.3 | -0.5 | x | x
Cc1cc(C)nc(NC(=O)c2ccc([N+](=O)[O-])o2)n1 | i | 0.8 | 1.1 | -3.2 | 133.3* | -1.8 | 151.0* | 146.3*
CC1=Nc2ccc(C)c3nc(C)cc(c23)N1c1ccc(C)cc1 | x | -2.7 | 3.2 | -1.1 | 70.0* | -3.4 | 2.4 | 0.2
CCOc1ccc(NC(=O)N(Cc2ccc(C)cc2)Cc2ccccn2)cc1 | i | -0.8 | -2.5 | 3.9 | -0.6 | 4.1 | x | x
Cc1ccc(S(=O)(=O)NCC(=O)N2CCN(c3ccccn3)CC2)s1 | x | x | -6.4 | 1.5 | -0.5 | 3.3 | x | x
CCN(CC(=O)Nc1c(F)cccc1F)C(=O)C1COc2ccccc2O1 (configuration not stated) | i | 5.9 | 2.5 | 0.3 | -0.3 | -1.8 | x | x
COc1ccc(OC)c(N=c2oc3cc(O)ccc3cc2C(N)=O)c1 | x | 0.7 | -2.6 | -0.3 | 14.2* | 3.0 | 11.7 | 14.8*
CCc1cc(=O)oc2c(CNCc3c(F)cccc3Cl)c(O)ccc12 | x | 3.9 | -3.7 | -2.3 | 30.1* | 0.9 | 41.0* | 57.2*
O=C(O)CCC(=O)NN1C(=O)c2ccccc2NC1c1ccc(F)cc1 (configuration not stated) | x | 1.5 | -3.2 | 0.7 | 17.4* | -1.9 | 37.9* | 30.6* | K7 EDANS ctr=>69.5
Cc1ccc(Cn2cc(CN3CC(N4CCN(Cc5ccccc5F)CC4)CS3(=O)=O)nn2)cc1 (configuration not stated) | i | x | -4.0 | 9.7 | 0.1 | 0.7 | x | x
COC(=O)/C=c1/s/c(=C(/C#N)C(=O)N2CCCCC2)n(-c2ccccc2)c1=O | i | 0.6 | -2.4 | 2.1 | -0.8 | -1.6 | x | x
CCOc1ccc(NC(=O)c2cccc(NC3=NC4CS(=O)(=O)CC4S3)c2)cc1 (configuration not stated) | i | 1.3 | 3.5 | 3.0 | -0.2 | 3.2 | x | x
CCCCN(CC)C(=O)c1cc2cc3ccc(OC)cc3nc2o1 | + | 0.1 | -0.4 | -3.5 | 13.0* | 0.3 | -4.7 | 0.3
Cc1nn2cc(-c3ccccc3)nc2[nH]c1=O | x | -0.9 | 1.5 | 1.7 | 49.2* | -4.8 | 74.4* | 79.7*
CCc1ccccc1NC(=O)c1cccc(NC(=O)/C=C/c2ccco2)c1 | i | 0.9 | 4.6 | -2.8 | 0.7 | -1.5 | x | x
O=C(O)c1ccc2c(=O)n3c(nc2c1)/C(=C/c1ccc(Cl)cc1Cl)CC3 | x | 5.2 | -2.7 | 2.6 | 0.3 | -0.7 | x | x

Bioassay records as filed in PubChem.
